From PubChem BioAssay
An excerpt weighted towards active compounds, which were near 10% of everything screened.
HP1b chromo inh: HP1-beta chromodomain-methylated histone interaction inhibition; 0.56% of 390,000 active; AlphaScreen HP1-beta / biotin-H3K9me3 peptide binding; P83916; Potency, µM (top dose mostly 114 µM), inactives show top-dose activity change, negative = inhibition, hits mostly inhibitors; AID 540317; note: potency is the fitted concentration of half-maximal effect; nearly all actives have a fitted effect of over 70% in size
Target sequence (P83916 whole entry, looked up): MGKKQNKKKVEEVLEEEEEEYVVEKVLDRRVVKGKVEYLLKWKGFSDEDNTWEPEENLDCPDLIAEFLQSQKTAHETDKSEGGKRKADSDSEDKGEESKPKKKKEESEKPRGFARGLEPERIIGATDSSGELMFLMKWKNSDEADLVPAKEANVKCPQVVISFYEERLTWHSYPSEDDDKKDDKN
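Compound inhibition of the preformed complex between 50 nM HP1-beta and 50 nM biotinylated H3K9me3 peptide was read by AlphaScreen. Buffer was PBS pH 7.4 with 0.01% Tween-20. Incubations ran 30 min at room temperature, with 10 ug/mL donor/acceptor beads.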
Six1-Eya2 inh: blocks human Six1 binding to Eya2. Q15475+O00167. AlphaScreen GST-Six1/His-Eya2 binding, biochemical; active compounds read low. activity change, % (no concentration beside the values). 0.56% of 360,000 active. AID 651725; in the data active = activity change below about -65%; inconclusive = mostly about -30% to -63%; note: % is set by controls: 0 for no effect and ±100 for the full control effect
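Compounds are tested against tagged Six1 and Eya2 proteins bridged by glutathione donor and nickel acceptor beads; after a one-hour incubation at 37 °C without light, AlphaScreen emission is recorded.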
JMJD2A Tudor: inhibitors of human JMJD2A Tudor domain | O75164 | AlphaScreen JMJD2A-Tudor / H3K4me3 peptide binding | Potency, µM (top dose mostly 114 µM), for inactives: at the top dose activity change, negative = inhibition, hits mostly inhibitors | 4.4% of 390,000 active; note: potency is the fitted concentration of half-maximal effect; % is set by controls: 0 for no effect and ±100 for the full control effect; nearly all actives have a fitted effect of over 50% in size
G9a inh: blocks human histone lysine methyltransferase G9a; Q96KQ7; G9a H3K9 monomethylation, AlphaScreen, 2 h; Potency, µM (top dose mostly 102 µM), for the others: at the highest dose activity, negative = inhibition, most hits filed as inhibitors; 8.8% of 350,000 active; note: potency is the fitted concentration of half-maximal effect; % is set by controls: 0 for no effect and ±100 for the full control effect; nearly all actives have a fitted effect of over 75% in size
Target sequence (Q96KQ7 913-1193 limits assumed): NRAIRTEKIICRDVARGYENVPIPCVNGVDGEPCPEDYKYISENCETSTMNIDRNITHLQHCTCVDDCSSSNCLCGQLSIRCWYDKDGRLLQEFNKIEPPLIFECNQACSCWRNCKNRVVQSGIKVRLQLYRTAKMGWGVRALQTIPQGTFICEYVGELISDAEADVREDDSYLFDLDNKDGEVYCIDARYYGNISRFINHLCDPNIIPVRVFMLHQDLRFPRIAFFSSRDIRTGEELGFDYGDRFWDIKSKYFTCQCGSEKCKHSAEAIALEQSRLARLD
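Using a bead-based AlphaScreen, monomethylated H3K9 product from 2 h room-temperature reactions (G9a 20 nM, peptide 500 nM, SAM 20 uM) was detected with 0.5 ug/mL rabbit anti-H3K9me1 antibody.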
BAZ2B inh: inhibitors of human BAZ2B bromodomain; Q9UIF8; AlphaScreen BAZ2B-H3K14Ac peptide displacement; Potency, µM (doses to about 114 µM), for inactives: at the highest dose activity change, negative = inhibition, usual class: inhibitors; 4.4% of 360,000 active; AID 504333; note: potency is the fitted concentration of half-maximal effect; % is set by controls: 0 for no effect and ±100 for the full control effect; nearly all actives have a fitted effect of over 60% in size
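AlphaScreen displacement of biotin-H3(5-23)K14Ac peptide (50 nM final) from BAZ2B (50 nM final) in PBS pH 7.4, 0.01% Tween-20; complex preformed 30 min RT, then compounds (top 110 uM) 30 min RT, beads 20 min dark.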
CtBP-E1A inh: inhibitors of CtBP/E1A interaction | AlphaScreen GST-E1A/His-CtBP binding, 1536-well; active compounds read low | activity change, % (concentration not given with the values) | 0.49% of 340,000 active | AID 651724; in the data active = activity change below about -65%; inconclusive = mostly about -30% to -63%; note: % is set by controls: 0 for no effect and ±100 for the full control effect
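Homogeneous bead-based format: GST-tagged E1A captured on glutathione donor beads, His-tagged CtBP on nickel acceptor beads; compounds precede bead addition by 2 h at 37 °C.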
The depositor's hits bear a star; ? = inconclusive; / = no result shown; [ ] = remark or other dose. Unless noted, calls come from the whole dose curve; as a rule, active = well fitted inhibition curve with a large enough effect; inconclusive = small, poorly fitted or top-dose-only effect; inactive = no such curve, though single readings can be large or run the other way.

SMILES | HP1b chromo inh | Six1-Eya2 inh | JMJD2A Tudor | G9a inh | BAZ2B inh | CtBP-E1A inh
CCc1ccccc1OCCCCCNCCO | 49% | -2 | -12% | 24%[12.7 µM] | 2% | 1
Cc1ccc(CNc2oc(-c3cccs3)nc2C#N)cc1 | ? | -6 | -35% | 50µM* | ? | -9
Nn1c(COc2cccc(Br)c2)nnc1SCC(=O)NCC1CCCO1 (stereo not drawn) | 45% | 2 | -3% | 11%[12.7 µM] | 8% | -17
Cn1c(-c2ccc(-c3ccccc3)cc2)c[nH]c1=S | -4% | -15 | ? | 14µM* | -34% | -4
NC(=O)c1cccc2ccccc12 | 27% | 4 | -6% | / | 4% | -2
Nc1csnc1C(=O)O | 14% | 1 | 20µM* | 32µM* | ? | 4
Cc1ccccc1NC(=O)CSc1nc2ccc(NC(=O)c3ccccc3)cc2s1 | 56% | / | 6% | 2%[59 µM] | -27% | /
NS(=O)(=O)c1ccc(CCNC(=O)c2ccc[nH]c2=S)cc1 | ? | 0 | 2.2µM* | 1.4µM* | -18% | 7
O=S(=O)(NCCc1ccncc1)c1cc(Br)ccc1F | 17% | 4 | -4% | -1%[12.7 µM] | 0% | -3
COC(=O)c1ccc(NC(=O)CN2C(=O)CNC2=O)cc1 | 39% | -2 | 0% | 13µM* | 2% | 4
CN(C)/C=C1\C(=O)Nc2ccccc21 | 28% | 0 | -8% | ? | 7% | 2
COc1ccc(NC(=O)c2sc3nc[nH]c(=O)c3c2C)cc1Cl | 9%[57 µM] | / | -9% | 15%[59 µM] | 3% | /
Clc1ccc(C2=NNC(=NCc3ccc4c(c3)OCO4)SC2)cc1 | -37% | ? | ? | 28µM* | -35% | ?
COc1ccc(N2CCN(C(=O)c3nc(SC)ncc3Cl)CC2)cc1 | 27% | / | -18% | 10µM* | -30% | /
O=[N+]([O-])c1ccc(Oc2ccc(F)cc2)c2ccncc12 | -34% | -26 | ? | ? | 50µM* | -18
O=c1cc(CO)oc(CN2CCCC2)c1O | 3% | -2 | 89µM* | 45µM* | ? | 7
Cc1ccc(OCc2nc3ccccc3n2CC(C)C)cc1 | 92% | / | 9% | ? | 40% | /
CC(C)(C)c1ccc(O)c(N=Cc2cc3c(cc2[N+](=O)[O-])OCO3)c1 | ? | -25 | ? | 6%[0.501 µM] | 50µM* | -12
Cn1cccc1Cc1nnc(SCC(=O)Nc2ccc(F)cc2)n1-c1ccc(F)cc1 | -17% | -15 | ? | 45µM* | ? | -13
COC(=O)c1cc(C(=O)OCC(=O)c2ccc3c(c2)NC(=O)CO3)cc([N+](=O)[O-])c1 | 17% | 2 | -17% | 50µM* | -6% | -5
CN1CCN(Cc2coc3c(Cl)cc(Cl)cc3c2=O)CC1 | ? | 1 | 8.9µM* | 25µM* | 50µM* | /
c1cc(-c2nnc(-c3ccncc3)o2)ccn1 | 12% | -3 | -17% | 0% | -1% | -2
CC[n+]1c(C)n(-c2ccccc2)c2ccc(C(=O)OC)cc21 | 27% | 3 | -2% | / | ? | 6
CSCCC(NC(=O)c1ccccc1Cl)C(=O)NC1CCN(Cc2ccccc2)CC1 (stereo not drawn) | 0% | 7 | -16% | 1.6µM* | -38% | 9
CC(Oc1ccc(Cl)cc1Cl)C(=O)NC(=S)N1CCc2ccccc21 (stereo not drawn) | 17% | -8 | -34% | 28µM* | -22% | -6
SMILES | HP1b chromo inh | Six1-Eya2 inh | JMJD2A Tudor | G9a inh | BAZ2B inh | CtBP-E1A inh
CC1=C(C(=O)Nc2ccccc2C)C(c2ccccn2)n2ncnc2N1 (stereo not drawn) | 11%[57 µM] | / | -18% | -1%[59 µM] | 0% | /
O=C(Nc1ccc(O)c2c(=O)cc(-c3ccccc3Cl)oc12)c1ccccc1Cl | 20% | 1 | -25% | ? | -9% | /
Cc1ccc(S(=O)(=O)/N=C2/NC(=O)/C(=C\c3cc(Br)cc(Br)c3O)S2)cc1 | ? | -29 | 50µM* | 32µM* | 32µM* | ?
S=c1[nH]nc(CNc2cccc(Cl)c2)o1 | 21% | 8 | -26% | 18µM* | -22% | 7
CCc1ccc(NC(=O)Nc2cccs2)cc1 | 9% | -14 | -19% | 10µM* | ? | -1
Cc1ccc(-c2nc(SCC(=O)NCc3ccco3)c3c(=O)n(C)c(=O)n(C)c3n2)cc1 | 26%[57 µM] | / | -1% | 4%[59 µM] | 4% | /
Fc1ccc(CN2CCN(C(c3ccccc3)c3ccccc3)CC2)cc1 | ? | 2 | 22µM* | 32µM* | 50µM* | /
